# Reference: the supplement of paper PMC12340641
# Molecular target: IKZF1 (dCK*-IKZF1 fusion in HEK293FT) (UniProt Q13422)
# Assay: inhibition of IKZF1 HTRF signal (DMSO = 0%, pomalidomide 10 uM = 100%); higher = lower IKZF1 protein level
# Conditions: compound concentration: 5 uM, overnight (~20 h)
# Summary of the method: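 Compound was tested at 5 μM in single wells on HEK293FT cells (2000/well, 384-well) stably carrying an IKZF1 fusion, overnight at 37 °C. Total IKZF1 was measured in lysates with a commercial HTRF antibody kit as the background-subtracted 665/620 nm time-resolved FRET ratio. The reported figure is percent inhibition of IKZF1 signal, scaled per plate between vehicle and a reference degrader. The vehicle anchor was 0% and the degrader anchor 100%.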
# Chain of IKZF1 (dCK*-IKZF1 fusion in HEK293FT) (Q13422 whole entry, looked up, the tested form may be a part): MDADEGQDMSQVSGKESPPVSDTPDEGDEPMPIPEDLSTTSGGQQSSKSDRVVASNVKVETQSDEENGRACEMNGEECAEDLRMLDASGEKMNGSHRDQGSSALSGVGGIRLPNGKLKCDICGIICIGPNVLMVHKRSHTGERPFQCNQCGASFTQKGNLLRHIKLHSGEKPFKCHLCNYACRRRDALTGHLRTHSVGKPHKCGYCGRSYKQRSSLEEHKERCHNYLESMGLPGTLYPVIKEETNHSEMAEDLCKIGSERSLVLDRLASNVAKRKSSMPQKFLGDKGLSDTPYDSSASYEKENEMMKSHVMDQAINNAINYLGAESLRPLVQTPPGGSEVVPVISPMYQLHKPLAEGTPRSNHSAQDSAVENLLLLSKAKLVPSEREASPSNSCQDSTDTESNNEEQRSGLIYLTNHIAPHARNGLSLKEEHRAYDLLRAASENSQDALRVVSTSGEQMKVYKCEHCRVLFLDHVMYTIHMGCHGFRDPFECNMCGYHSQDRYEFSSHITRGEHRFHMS
row,Compound,inhibition of IKZF1 HTRF signal [%]
1,C=C(C)CN1CC[C@]23c4c5ccc(O)c4O[C@H]2c2[nH]c4ccccc4c2C[C@@]3(O)C1C5,-30.3
2,O=c1n(Cl)c(=O)n(Cl)c(=O)n1Cl,-9.26
3,COc1ccc(C[C@H]2NC[C@H](O)[C@H]2OC(C)=O)cc1 [anisomycin],63.3
4,C(=C\c1ccccc1)/CN1CCN(CCOC(c2ccccc2)c2ccccc2)CC1,-32.9
5,COc1cc2cc(c1Cl)N(C)C(=O)C[C@H](OC(=O)C(C)C)[C@]1(C)O[C@H]1[C@H](C)[C@@H]1C[C@@](O)(NC(=O)O1)[C@H](OC)/C=C/C=C(\C)C2 [Ansamitocin P-3],-18.7
6,O=C(CCCN1CCC2(CC1)C(=O)NCN2c1ccccc1)c1ccc(F)cc1 [spiperone],-3.55
7,c1ccc2c(c1)sc1ccccc12,-33.1
8,O=[N+]([O-])c1cc(O)c(O)c([N+](=O)[O-])c1,-33.8
9,COC[C@H]1OC(=O)c2coc3c2[C@@]1(C)C1=C(C3=O)[C@@H]2CCC(=O)[C@@]2(C)C[C@H]1OC(C)=O [Wortmannin],1.66
10,COc1cc([C@@H]2c3cc4c(cc3[C@H](O)[C@H]3COC(=O)C23)OCO4)cc(OC)c1OC (some centres not stated) [Podofilox],49.2
11,Clc1ccccc1C(c1ccccc1)(c1ccccc1)n1cccn1,-25.1
12,COc1cc([C@@H]2c3cc4c(cc3[C@H](O)[C@H]3COC(=O)[C@H]23)OCO4)cc(OC)c1OC,50
13,Oc1cc(Cl)ccc1Oc1ccc(Cl)cc1Cl,-23.1
14,O=[N+]([O-])/C=C/c1ccc2c(c1)OCO2,-44.2
15,"O=[N+]([O-])c1ccc(Cl)c([N+](=O)[O-])c1 [2,4-dinitrochlorobenzene]",7.2
16,CC[C@@]1(O)C(=O)OCc2c1cc1n(c2=O)Cc2cc3ccccc3nc2-1 [camptothecin],-10.9
17,CCC(C)[C@H]1O[C@]2(C=C[C@@H]1C)C[C@@H]1C[C@@H](C/C=C(\C)[C@@H](OC3C[C@H](OC)C(O[C@H]4C[C@H](OC)[C@@H](O)[C@H](C)O4)[C@H](C)O3)[C@@H](C)/C=C/C=C3\CO[C@@H]4[C@H](O)C(C)=C[C@@H](C(=O)O1)[C@]34O)O2 (some centres not stated) [ABAMECTIN (avermectin B1a shown)],-61.7
18,O=c1[nH]c2ccccc2n1CCCN1CCC(n2c(=O)[nH]c3cc(Cl)ccc32)CC1,4.83
19,COC(=O)[C@@]12OC[C@]34[C@H]([C@@H](O)[C@@H]1O)[C@@]1(C)CC(=O)C(O)=C(C)[C@@H]1C[C@H]3OC(=O)[C@H](OC(=O)/C=C(\C)C(C)C)[C@@H]24 [Bruceantin],43.7

row,Compound,inhibition of IKZF1 HTRF signal [%]
1,CC(C)[C@]12O[C@H]1[C@@H]1O[C@]13[C@]1(O[C@H]1C[C@H]1C4=C(CC[C@@]13C)C(=O)OC4)[C@@H]2O [Triptolide],29.6
2,CCCCCCCCCCC(=O)O[C@H]1CC[C@H]2[C@@H]3CCC4=CC(=O)CC[C@]4(C)[C@H]3CC[C@]12C [Testosterone (undecanoate)],-31.5
3,CN(C)C(=S)SSC(=S)N(C)C,-13.8
4,c1ccc2c(c1)Nc1ccccc1S2,-13.2
5,Cc1cc(C(C#N)c2ccc(Cl)cc2)c(Cl)cc1NC(=O)c1cc(I)cc(I)c1O (configuration not stated),-5.04
6,O=C1/C(=C/c2ccccc2)C[C@@]2(O)C3Cc4ccc(O)c5c4[C@@]2(CCN3CC2CC2)[C@H]1O5,27.9
7,Cc1cc(O)c2c(=O)c3c(O)cc(O)c4c5c(O)cc(O)c6c(=O)c7c(O)cc(C)c8c1c2c(c34)c(c78)c65 [Hypericin],13.4
8,C[C@H]1O[C@@H](O[C@H]2[C@@H](O)C[C@H](O[C@H]3[C@@H](O)C[C@H](O[C@H]4CC[C@@]5(C)[C@H](CC[C@@H]6[C@@H]5C[C@@H](O)[C@]5(C)C(c7coc(O)c7)CC[C@]65O)C4)O[C@@H]3C)O[C@@H]2C)C[C@H](O)[C@@H]1O (some centres not stated) [Digoxin],84.1
9,CCOc1ccccc1-n1c(C(C)N2CCN(C(=O)COc3ccc(Cl)cc3)CC2)nc2ccccc2c1=O (configuration not stated) [Erastin],-51.3
10,C[C@]12CC[C@H](O)C[C@H]1CC[C@@H]1[C@@H]2C[C@@H](O)[C@]2(C)[C@@H](C3=CC(=O)OC3)CC[C@]12O [Digoxigenin],22.7
11,OC1=[C@]([C@]2=C(O)C(C(C=O)=C(O)C(O)=C3C(C)C)=C3C=C2C)C(C)=CC4=C1C(C=O)=C(O)C(O)=C4C(C)C [gossypol],-16.2
12,CC[C@@H](C(=O)O)C1CC[C@H](C)C([C@@H](C)[C@H](O)[C@H](C)C(=O)[C@H](CC)C2O[C@]3(C=C[C@@H](O)[C@]4(CC[C@@](C)(C5CC[C@](O)(CC)[C@H](C)O5)O4)O3)[C@H](C)C[C@@H]2C)O1 (some centres not stated) [Salinomycin (Procoxacin)],-5.47
13,CCCCCCCCCCCCCCCC[n+]1ccccc1,-19.4
14,O=c1c2ccccc2[se]n1-c1ccccc1,-37.8
15,C[C@@]1(CO)[C@H](O)CC[C@@]2(C)[C@H]1CC[C@H]1C[C@@H]3C[C@@]12CC[C@]3(O)CO [Aphidicolin],-14.2
16,N#Cc1nn(-c2c(Cl)cc(C(F)(F)F)cc2Cl)c(N)c1S(=O)C(F)(F)F (configuration not stated),-50.9
17,O=C(N/N=C/c1ccc([N+](=O)[O-])o1)c1cc([N+](=O)[O-])cc([N+](=O)[O-])c1O,2.89
18,O=C(Nc1ccc(Br)cc1)c1cc(Br)cc(Br)c1O [tribomsalan],13.9
